Reference: ChEMBL document CHEMBL1961873, “Compounds: GSK PKIS; Assays: Nanosyn kinase panel” (2012)

Experiments:
[1] = target: Serine/threonine-protein kinase pim-2 (Homo sapiens) (UniProt Q9P1W9); details: at 1 µM;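 note: each value is a mean of the inhibition measurements against the kinase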
[2] = target: Serine/threonine-protein kinase pim-3 (Homo sapiens) (UniProt Q86V86); details: at 0.1 µM
[3] = target: Serine/threonine-protein kinase pim-3 (Homo sapiens) (UniProt Q86V86); details: at 1 µM
[4] = target: T1, MAP kinase-activated protein kinase 5 (Homo sapiens) (UniProt Q8IW41); details: at 0.1 µM
T1 sequence (whole entry): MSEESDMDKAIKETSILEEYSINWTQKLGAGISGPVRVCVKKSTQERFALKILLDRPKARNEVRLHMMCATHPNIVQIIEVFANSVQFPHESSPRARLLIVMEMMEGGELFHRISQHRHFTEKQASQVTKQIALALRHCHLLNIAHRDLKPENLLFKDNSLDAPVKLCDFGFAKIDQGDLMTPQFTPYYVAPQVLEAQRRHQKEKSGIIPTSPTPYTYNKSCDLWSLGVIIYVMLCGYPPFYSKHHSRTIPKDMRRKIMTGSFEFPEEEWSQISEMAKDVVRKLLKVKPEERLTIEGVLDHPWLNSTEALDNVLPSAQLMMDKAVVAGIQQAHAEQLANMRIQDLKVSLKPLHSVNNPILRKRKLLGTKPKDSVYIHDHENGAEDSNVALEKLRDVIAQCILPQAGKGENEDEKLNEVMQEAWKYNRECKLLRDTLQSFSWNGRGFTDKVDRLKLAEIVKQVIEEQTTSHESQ

[5] = target: T1, MAP kinase-activated protein kinase 5 (Homo sapiens); details: at 1 µM
[6] = target: Serine/threonine-protein kinase SIK1 (Homo sapiens) (UniProt P57059); details: at 0.1 µM
Serine/threonine-protein kinase SIK1 (Homo sapiens), sequence (P57059 whole entry): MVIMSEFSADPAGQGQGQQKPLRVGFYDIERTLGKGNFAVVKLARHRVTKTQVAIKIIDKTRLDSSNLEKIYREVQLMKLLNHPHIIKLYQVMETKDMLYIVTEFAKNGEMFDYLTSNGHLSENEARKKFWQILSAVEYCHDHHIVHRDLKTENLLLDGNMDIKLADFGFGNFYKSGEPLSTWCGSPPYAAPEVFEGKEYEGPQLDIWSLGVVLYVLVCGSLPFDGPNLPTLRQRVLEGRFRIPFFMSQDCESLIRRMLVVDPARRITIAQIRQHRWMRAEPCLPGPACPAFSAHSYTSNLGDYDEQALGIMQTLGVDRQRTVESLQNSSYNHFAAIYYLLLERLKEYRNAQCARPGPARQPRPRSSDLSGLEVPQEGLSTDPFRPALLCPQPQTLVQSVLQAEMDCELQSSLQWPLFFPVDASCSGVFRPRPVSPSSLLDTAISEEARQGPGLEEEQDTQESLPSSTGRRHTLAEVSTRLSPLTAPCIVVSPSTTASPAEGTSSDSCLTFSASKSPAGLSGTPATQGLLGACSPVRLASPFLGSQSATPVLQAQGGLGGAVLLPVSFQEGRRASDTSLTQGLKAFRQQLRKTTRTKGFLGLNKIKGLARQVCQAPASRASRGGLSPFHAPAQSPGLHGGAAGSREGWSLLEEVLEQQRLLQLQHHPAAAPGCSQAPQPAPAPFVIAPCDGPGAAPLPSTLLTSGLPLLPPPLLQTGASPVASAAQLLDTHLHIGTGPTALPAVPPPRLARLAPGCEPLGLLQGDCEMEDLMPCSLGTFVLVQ

[7] = target: Serine/threonine-protein kinase SIK1 (Homo sapiens) (UniProt P57059); details: at 1 µM
[8] = target: Serine/threonine-protein kinase SIK2 (Homo sapiens) (UniProt Q9H0K1); details: at 0.1 µM
Serine/threonine-protein kinase SIK2 (Homo sapiens), sequence (Q9H0K1 whole entry, looked up): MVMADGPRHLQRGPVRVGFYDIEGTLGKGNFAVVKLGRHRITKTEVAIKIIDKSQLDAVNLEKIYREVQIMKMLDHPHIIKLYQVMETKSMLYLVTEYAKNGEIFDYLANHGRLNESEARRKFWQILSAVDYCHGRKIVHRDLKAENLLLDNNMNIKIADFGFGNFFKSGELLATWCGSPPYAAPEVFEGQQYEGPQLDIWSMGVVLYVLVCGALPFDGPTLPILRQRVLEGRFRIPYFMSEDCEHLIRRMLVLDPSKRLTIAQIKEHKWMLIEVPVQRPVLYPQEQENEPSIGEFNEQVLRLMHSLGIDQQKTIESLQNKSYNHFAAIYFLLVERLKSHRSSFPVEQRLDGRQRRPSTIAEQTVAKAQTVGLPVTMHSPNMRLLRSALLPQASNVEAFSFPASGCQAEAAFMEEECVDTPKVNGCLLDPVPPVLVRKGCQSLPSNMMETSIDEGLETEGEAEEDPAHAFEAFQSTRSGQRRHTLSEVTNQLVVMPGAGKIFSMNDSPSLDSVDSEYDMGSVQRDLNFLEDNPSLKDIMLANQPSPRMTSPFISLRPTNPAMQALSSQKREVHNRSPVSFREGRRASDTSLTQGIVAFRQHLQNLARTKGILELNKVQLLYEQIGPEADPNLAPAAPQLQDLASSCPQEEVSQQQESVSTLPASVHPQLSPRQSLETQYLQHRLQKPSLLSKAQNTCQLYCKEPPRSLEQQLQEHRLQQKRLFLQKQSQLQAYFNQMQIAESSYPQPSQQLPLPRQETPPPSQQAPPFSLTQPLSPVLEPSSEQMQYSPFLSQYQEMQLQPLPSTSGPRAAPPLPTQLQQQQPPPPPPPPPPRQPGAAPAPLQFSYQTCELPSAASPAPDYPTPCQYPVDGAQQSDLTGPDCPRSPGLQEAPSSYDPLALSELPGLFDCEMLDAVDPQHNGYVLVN

[9] = target: Serine/threonine-protein kinase SIK2 (Homo sapiens) (UniProt Q9H0K1); details: at 1 µM
[10] = target: T2, Serine/threonine-protein kinase TBK1 (Homo sapiens) (UniProt Q9UHD2); details: at 0.1 µM
T2 sequence (whole entry): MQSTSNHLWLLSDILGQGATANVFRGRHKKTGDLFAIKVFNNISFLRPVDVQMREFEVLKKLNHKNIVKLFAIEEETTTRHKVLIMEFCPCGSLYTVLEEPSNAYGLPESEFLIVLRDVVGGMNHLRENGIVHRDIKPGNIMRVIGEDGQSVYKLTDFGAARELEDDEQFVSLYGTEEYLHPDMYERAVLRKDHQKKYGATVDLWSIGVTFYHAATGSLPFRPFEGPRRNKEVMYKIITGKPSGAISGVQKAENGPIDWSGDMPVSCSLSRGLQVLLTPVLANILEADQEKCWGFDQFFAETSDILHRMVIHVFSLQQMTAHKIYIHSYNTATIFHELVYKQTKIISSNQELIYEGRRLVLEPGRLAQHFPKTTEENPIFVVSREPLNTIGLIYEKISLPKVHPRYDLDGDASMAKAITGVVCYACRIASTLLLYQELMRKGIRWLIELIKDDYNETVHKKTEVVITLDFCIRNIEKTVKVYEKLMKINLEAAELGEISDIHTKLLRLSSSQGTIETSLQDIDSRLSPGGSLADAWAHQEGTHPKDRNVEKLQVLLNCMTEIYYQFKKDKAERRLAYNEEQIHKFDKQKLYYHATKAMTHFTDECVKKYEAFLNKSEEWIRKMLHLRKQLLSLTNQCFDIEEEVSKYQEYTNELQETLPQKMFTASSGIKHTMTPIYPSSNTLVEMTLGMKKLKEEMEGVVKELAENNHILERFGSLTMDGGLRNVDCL

[11] = target: T2, Serine/threonine-protein kinase TBK1 (Homo sapiens); details: at 1 µM
[12] = target: T3, Testis-specific serine/threonine-protein kinase 1 (Homo sapiens) (UniProt Q9BXA7); details: at 0.1 µM
T3 sequence (whole entry): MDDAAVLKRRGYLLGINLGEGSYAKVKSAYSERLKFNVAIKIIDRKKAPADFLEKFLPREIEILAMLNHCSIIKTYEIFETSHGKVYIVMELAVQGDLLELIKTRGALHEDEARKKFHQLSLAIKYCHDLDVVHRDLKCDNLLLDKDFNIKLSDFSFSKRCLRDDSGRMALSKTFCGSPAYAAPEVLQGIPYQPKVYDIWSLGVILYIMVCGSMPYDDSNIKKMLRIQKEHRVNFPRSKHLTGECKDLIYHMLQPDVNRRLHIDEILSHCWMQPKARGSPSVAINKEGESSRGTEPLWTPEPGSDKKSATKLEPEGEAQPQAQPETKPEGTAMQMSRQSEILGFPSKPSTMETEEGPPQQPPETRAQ

[13] = target: T3, Testis-specific serine/threonine-protein kinase 1 (Homo sapiens); details: at 1 µM
[14] = target: T4, Testis-specific serine/threonine-protein kinase 2 (Homo sapiens) (UniProt Q96PF2); details: at 0.1 µM
T4 sequence (whole entry): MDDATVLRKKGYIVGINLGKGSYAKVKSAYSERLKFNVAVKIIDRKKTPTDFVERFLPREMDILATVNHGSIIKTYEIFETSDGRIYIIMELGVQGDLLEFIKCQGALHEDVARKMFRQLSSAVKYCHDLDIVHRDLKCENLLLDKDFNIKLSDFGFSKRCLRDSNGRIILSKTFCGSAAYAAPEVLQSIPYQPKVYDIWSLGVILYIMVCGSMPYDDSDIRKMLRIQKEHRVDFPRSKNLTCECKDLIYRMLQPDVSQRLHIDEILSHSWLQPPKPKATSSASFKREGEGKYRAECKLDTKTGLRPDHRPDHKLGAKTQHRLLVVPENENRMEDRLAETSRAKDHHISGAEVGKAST

[15] = target: T4, Testis-specific serine/threonine-protein kinase 2 (Homo sapiens); details: at 1 µM
[16] = target: Casein kinase I isoform alpha (Homo sapiens) (UniProt P48729); details: at 0.1 µM
Casein kinase I isoform alpha (Homo sapiens), sequence (P48729 2-337 limits assumed): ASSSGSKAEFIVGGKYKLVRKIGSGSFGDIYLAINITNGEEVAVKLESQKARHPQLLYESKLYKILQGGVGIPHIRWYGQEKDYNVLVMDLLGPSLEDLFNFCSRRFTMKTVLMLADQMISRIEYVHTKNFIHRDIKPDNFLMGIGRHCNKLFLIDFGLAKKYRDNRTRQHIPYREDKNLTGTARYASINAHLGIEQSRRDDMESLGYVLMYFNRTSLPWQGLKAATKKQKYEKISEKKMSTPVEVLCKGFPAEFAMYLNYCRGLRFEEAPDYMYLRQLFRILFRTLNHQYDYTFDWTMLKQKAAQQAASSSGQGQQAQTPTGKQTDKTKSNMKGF

[17] = target: Casein kinase I isoform alpha (Homo sapiens) (UniProt P48729); details: at 1 µM
[18] = target: Casein kinase I isoform gamma-1 (Homo sapiens) (UniProt Q9HCP0); details: at 0.1 µM
Casein kinase I isoform gamma-1 (Homo sapiens), sequence (Q9HCP0 whole entry, looked up, canonical isoform): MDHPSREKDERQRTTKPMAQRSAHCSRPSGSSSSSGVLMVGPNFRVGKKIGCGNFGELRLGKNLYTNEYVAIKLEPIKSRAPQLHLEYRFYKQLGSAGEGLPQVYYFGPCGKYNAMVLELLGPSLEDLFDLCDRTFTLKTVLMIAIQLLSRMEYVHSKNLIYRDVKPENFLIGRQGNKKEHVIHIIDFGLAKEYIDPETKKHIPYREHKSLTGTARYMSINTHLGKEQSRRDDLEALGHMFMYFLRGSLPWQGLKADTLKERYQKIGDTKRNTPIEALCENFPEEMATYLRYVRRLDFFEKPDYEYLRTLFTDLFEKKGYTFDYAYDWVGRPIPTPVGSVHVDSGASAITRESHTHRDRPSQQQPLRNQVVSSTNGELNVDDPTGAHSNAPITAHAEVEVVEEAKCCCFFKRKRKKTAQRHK

[19] = target: Casein kinase I isoform gamma-1 (Homo sapiens) (UniProt Q9HCP0); details: at 1 µM
[20] = target: Casein kinase I isoform gamma-2 (Homo sapiens) (UniProt P78368); details: at 0.1 µM;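 note: values are mean inhibition figures reported as part of the GSK PKIS dataset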
Casein kinase I isoform gamma-2 (Homo sapiens), sequence (P78368 whole entry, looked up, canonical isoform): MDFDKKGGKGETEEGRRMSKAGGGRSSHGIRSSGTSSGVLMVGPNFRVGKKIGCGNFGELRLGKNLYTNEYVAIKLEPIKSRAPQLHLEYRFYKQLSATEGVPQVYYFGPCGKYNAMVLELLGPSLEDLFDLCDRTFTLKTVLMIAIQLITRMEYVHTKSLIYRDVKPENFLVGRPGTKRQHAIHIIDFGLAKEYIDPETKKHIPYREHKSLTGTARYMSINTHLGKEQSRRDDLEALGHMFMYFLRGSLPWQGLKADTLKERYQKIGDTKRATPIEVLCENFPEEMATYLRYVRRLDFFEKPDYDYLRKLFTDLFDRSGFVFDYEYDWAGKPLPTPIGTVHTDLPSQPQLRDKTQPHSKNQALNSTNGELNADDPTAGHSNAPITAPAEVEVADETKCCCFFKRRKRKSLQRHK

Serine/threonine-protein kinase pim-2 (Homo sapiens), sequence (Q9P1W9 whole entry, looked up): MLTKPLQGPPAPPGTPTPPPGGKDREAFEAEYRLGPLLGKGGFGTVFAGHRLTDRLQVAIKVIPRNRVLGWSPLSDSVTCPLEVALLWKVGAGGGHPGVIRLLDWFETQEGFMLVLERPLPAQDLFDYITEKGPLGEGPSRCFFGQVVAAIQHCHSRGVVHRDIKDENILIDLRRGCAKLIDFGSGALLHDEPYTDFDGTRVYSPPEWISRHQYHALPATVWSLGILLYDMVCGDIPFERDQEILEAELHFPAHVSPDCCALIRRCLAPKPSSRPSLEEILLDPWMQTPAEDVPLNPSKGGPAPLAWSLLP

| SMILES | inhibition [1] [%] | inhibition [2] [%] | inhibition [3] [%] | inhibition [4] [%] | inhibition [5] [%] | inhibition [6] [%] | inhibition [7] [%] | inhibition [8] [%] | inhibition [9] [%] | inhibition [10] [%] | inhibition [11] [%] | inhibition [12] [%] | inhibition [13] [%] | inhibition [14] [%] | inhibition [15] [%] | inhibition [16] [%] | inhibition [17] [%] | inhibition [18] [%] | inhibition [19] [%] | inhibition [20] [%] |
| --- | --- | --- | --- | --- | --- | --- | --- | --- | --- | --- | --- | --- | --- | --- | --- | --- | --- | --- | --- | --- |
| CCn1c(-c2nonc2N)nc2ccc(F)cc21 | 0.34 | -0.77 | 4.99 | 2.78 | 4.45 | 4.96 | 8.41 | 7.14 | 12.5 | 5.18 | 4.44 | 5.02 | 7.33 | 2.94 | 4.64 | 3.7 | 4.99 | 4.91 | 5.86 | 5.17 |
| FC(F)(F)c1ccc(-c2nn3ncccc3c2-c2ccnc(Nc3ccc4c(c3)OCCO4)n2)cc1 | 5.12 | 6.66 | 10.2 | 2.37 | 5.39 | -4.38 | 0.84 | -0.15 | 0.08 | 5.62 | 4.67 | 1.27 | 4.75 | 2.11 | 5.84 | 9.84 | 4.54 | -0.1 | 0.59 | 0.52 |
| CCOc1nccc2c1nc(-c1nonc1N)n2CC | 1.49 | 3.33 | 5.37 | 2.15 | 3.99 | 4.04 | 5.99 | 4.45 | 9.31 | 1.76 | 6.01 | 3.94 | 4.63 | 2.77 | 4.45 | 3.85 | 2.28 | 2.65 | 1.76 | 1.95 |
| COc1cc2ncnc(Nc3ccc4c(cnn4Cc4ccccc4)c3)c2cc1OC | 2.31 | -0.75 | 1.06 | 0.57 | 0.85 | 4.47 | 5.69 | 4.37 | 3.7 | 0.22 | 1.45 | 2.62 | 3.63 | 0.21 | 0.75 | 1.02 | 1.16 | 1.64 | 2.33 | 1.06 |
| NS(=O)(=O)c1ccc(-c2cc3ccncc3cc2OCc2ccccc2)cc1 | -1.33 | -0.2 | 1.38 | 0.82 | 1.86 | 4.35 | 10.3 | 6.46 | 4.1 | 5.88 | 2.74 | 3.43 | 3.97 | 2.95 | 2.52 | 4.76 | 3.35 | 2.57 | 3.44 | 1.61 |
| COc1cccc(-n2ncc3c(N/N=C/c4ccc(C)cc4)ncnc32)c1 | 0.75 | 2.2 | 8.3 | 1.88 | 2.22 | 7.95 | 12.6 | 8.99 | 14.7 | 2.64 | 5.4 | 5.91 | 15.2 | 2.36 | 3.89 | 3 | 8.69 | 6.44 | 11.2 | 6.88 |
| Cc1ccc2c(-c3ccnc(Nc4ccc5c(c4)OCCO5)n3)c(-c3ccc(C(F)(F)F)cc3)nn2n1 | 1.63 | 0.32 | 0.77 | 0.37 | 0.83 | 0.02 | -0.13 | 10.8 | 0.48 | 0.84 | 4.69 | 1.7 | 2.26 | 0.67 | 0.47 | 0.54 | -3.1 | 1.24 | 1.97 | 0.1 |
| COc1cccc(-n2nc(C)c3c(N/N=C(\C)c4ccncc4)ncnc32)c1 | -0.42 | -0.59 | -1.03 | -0.18 | -0.64 | 1.56 | 3.69 | 0.4 | -0.38 | -0.16 | -1.57 | 1.47 | 1.88 | -0.53 | -0.42 | -1.81 | 0.17 | 0.02 | 0.62 | 0.14 |
| Oc1cccc(-c2nc(-c3ccccc3)[nH]c2-c2ccncc2)c1 | 0.33 | -1.73 | 1.72 | 1.55 | 1.19 | 8.44 | 11.6 | 4.34 | 10.2 | 1.64 | 2.77 | 5.01 | 2.8 | 3.51 | 2.57 | 12.6 | 23.9 | 2.26 | 3.29 | 2.14 |
| N#Cc1c(NC(=O)c2ccccc2F)sc2c1CCCC2 | 0.56 | 0.44 | 2.71 | -0.42 | -0.7 | 0.64 | 2.74 | -2.07 | -0.94 | -1.61 | -0.25 | 0.47 | 0.66 | 0.05 | 0.04 | -1.71 | -1.69 | -1.23 | -0.65 | -1.34 |
| Cc1ccc(O)cc1Nc1ccnc2ccc(S(C)(=O)=O)cc12 | 0.8 | 0.69 | 1.04 | 2.48 | 2.77 | 47.2 | 89.6 | 15.8 | 52.6 | 2.4 | 9.14 | 3.95 | 4.63 | 2.41 | 3.33 | 11.9 | 43.8 | 4.05 | 7.45 | 4.13 |
| CS(=O)(=O)Nc1cccc(-c2ccc3c(NC(=O)C4CC4)n[nH]c3c2)c1 | 1.38 | -0.62 | -2.53 | 0.1 | -1.16 | -0.72 | 5.25 | -2.65 | 9.32 | -0.1 | 3.56 | 1.06 | 0.45 | 0.02 | -1.13 | 1.72 | 1.75 | 0.64 | 3.47 | -0.83 |
| Cc1ccc(Nc2ccnc(Nc3cccc(C(N)=O)c3)n2)cc1O | -3.06 | 0.18 | 1.91 | 1.13 | 1.29 | 29.8 | 80.2 | 13.1 | 53.5 | 2.74 | 19.6 | 3.41 | 5.19 | 1.39 | 1.65 | 1.66 | 4.05 | -1.2 | 1.43 | -1.06 |
